Compound activity (PubChem BioAssay)
Shown are actives, neighbours in structure and some others; about 19% of the full set was active somewhere.
Giardia kill: kills Giardia lamblia. Giardia lamblia trophozoite viability. activity change, % at 7.66 µM, hits read low. hit rate 0.15% among 340,000; in the data active = activity change below about -80%; inconclusive = between about -30% and that limit;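 also: parasites exposed to compound for two days anaerobically before the ATP read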
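Killing of trophozoites was scored by loss of ATP luminescence after a 48 hrs anaerobic exposure to compounds at 37 deg C, using 100 cells per well.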
DT40 TDP1 no CPT: qHTS for Inhibitors of human tyrosyl-DNA phosphodiesterase 1 (TDP1): qHTS in cells in absence of CPT. DT40 Tdp1-/- hTDP1 cells, no CPT, ATP luminescence, 48 h. hit rate 15% among 420,000. Potency, µM (highest dose often 46.2 µM), most hits filed as inhibitors. AID 686978, 2013; also: nearly all actives have a fitted effect of over 55% in size
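Seeded 400 DT40-hTDP1 cells/well (vehicle DMSO, no 20 nM CPT); pinned compounds; ≥48 hr at 37 °C; CellTiter-Glo luminescence as viability measure.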
IL1B secr inh: inhibitors of inflammasome signaling (IL-1 beta secretion); hit rate 4.7% among 360,000; activity change, % at 57.5 µM; AID 743279; THP-1 LPS/ATP IL-1B secretion, AlphaLISA, 16 h; hits give low values; in the data active = activity change below about -50%; inconclusive = mostly about -30% to -49%
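THP-1 cells pretreated 1 hr with compounds (up to 57.5 uM final), then stimulated with LPS (250 ng/mL final) plus ATP (1.25 mM final); secreted IL-1B measured by AlphaLISA after 16 hr, decreased signal indicating inhibition.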
ELG1 repair inh: ELG1-dependent DNA repair inhibition; HEK293T ELG1-luciferase reporter, luminescence, 16 h; DNA damage induced by 5-fluorouridine; Potency, µM (top dose mostly 46.1 µM), most hits filed as inhibitors; hit rate 2.3% among 330,000; AID 504467; also: nearly all actives have a fitted effect of over 55% in size
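Quantitative HTS, concentration-response format. 2,000 cells/well co-treated with 5-fluorouridine and compound, 16 hr in 5% CO2 at 37 °C; ONE-Glo luminescence read after 30 min.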
TDP1 cell CPT: DT40-hTDP1 cell growth loss with CPT; hit rate 12% among 420,000; Potency, µM (series often up to 46.2 µM), most hits filed as inhibitors; chicken DT40 Tdp1-/-;hTDP1 cells + 20 nM CPT, ATP luminescence, 48 h; also: nearly all actives have a fitted effect of over 55% in size
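Cell growth measured by CellTiter-Glo luminescence after a minimum 48 h, 37 C compound exposure with 20 nM CPT in Tdp1-knockout DT40 cells stably expressing hTDP1, seeded 400/well; qHTS titration format.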
TDP1 block: inhibitors of human tyrosyl-DNA phosphodiesterase TDP1; Q9NUW8; recombinant TDP1, AlphaScreen DNA substrate cleavage; Potency, µM (series often up to 130 µM), actives largely listed as inhibitors; hit rate 0.28% among 350,000; AID 485290; also: nearly all actives have a fitted effect of over 40% in size
Target sequence (Q9NUW8 whole entry, looked up): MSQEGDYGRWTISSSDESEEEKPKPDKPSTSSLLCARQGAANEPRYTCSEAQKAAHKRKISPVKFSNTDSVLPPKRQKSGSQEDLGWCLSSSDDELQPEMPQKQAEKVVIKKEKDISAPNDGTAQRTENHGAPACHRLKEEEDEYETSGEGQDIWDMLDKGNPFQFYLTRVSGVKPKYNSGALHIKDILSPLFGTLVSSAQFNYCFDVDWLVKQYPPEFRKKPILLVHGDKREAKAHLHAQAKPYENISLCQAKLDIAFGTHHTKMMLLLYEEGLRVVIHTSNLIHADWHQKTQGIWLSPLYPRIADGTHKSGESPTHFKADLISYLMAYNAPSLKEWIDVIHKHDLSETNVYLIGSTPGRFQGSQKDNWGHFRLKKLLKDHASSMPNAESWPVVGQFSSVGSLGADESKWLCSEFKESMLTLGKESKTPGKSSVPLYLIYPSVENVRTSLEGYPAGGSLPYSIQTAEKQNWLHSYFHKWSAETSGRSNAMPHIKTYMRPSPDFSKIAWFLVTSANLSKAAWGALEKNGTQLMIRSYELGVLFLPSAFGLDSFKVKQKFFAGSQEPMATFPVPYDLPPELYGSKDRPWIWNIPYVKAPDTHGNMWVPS
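Here, a 5' biotin and 3' phosphotyrosine-FITC DNA oligonucleotide reports Tdp1 activity: intact substrate bridges AlphaScreen beads, while cleavage leaves a 3' phosphate and drops signal. All incubations at room temperature.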
A number is an active result; i = inactive; ? = inconclusive; nt = not tested or not shown; ! = not confirmed by another sample; [ ] = remark or other dose. Unless noted, calls follow the shape of the dose curve; as a rule, active = well fitted curve in the direction sought with a large enough effect; inconclusive = small, poorly fitted or top-dose-only effect, or another doubt; inactive = no such curve, though single readings can be large; an effect the other way counts as inactive or inconclusive.

SMILES	Giardia kill	DT40 TDP1 no CPT	IL1B secr inh	ELG1 repair inh	TDP1 cell CPT	TDP1 block
O=C(Nc1ncc(S(=O)(=O)c2ccc([N+](=O)[O-])cc2)s1)c1ccc2ccccc2c1	i	?	i	i	16µM	i
Cc1cccc(C)c1NC(=O)c1c[nH]c2ccccc12	i	26µM	i	?	18µM	nt
CCOC(=O)c1cc2c(=O)n3ccccc3nc2n(Cc2ccco2)c1=NC(=O)c1ccccc1OC	i	13µM	?	?	16µM	79µM!
O=C(CSc1nc2ccccc2c(=O)n1-c1ccc(F)cc1F)Nc1ccc(N2CCOCC2)cc1	i	21µM	i	i	23µM	i
O=C(COC(=O)c1cc(-c2ccccc2)nc2ccccc12)c1ccc(Br)cc1	nt	?	nt	nt	?	i
Cc1nc2ccccc2n1CC(O)COc1ccc(C(=O)O)cc1 (stereo not given)	nt	i	nt	nt	i	nt
COC(=O)c1sc(-c2ccc(Cl)cc2)cc1NC(=O)COCC(=O)O	i	i	i	i	i	i
Cc1cc(OCC(=O)N2CCOCC2)ccc1NC(=O)c1ccccc1C	?	i	i	?	i	i
O=C(CCn1c(=O)c2sccc2n(Cc2ccccc2F)c1=O)NCc1ccc2c(c1)OCO2	nt	i	nt	nt	i	i
COc1ccc(C(=O)N2CCCC(C)(C(=O)NS(=O)(=O)C3CC3)C2)cc1 (stereo not given)	nt	1.5µM	i	nt	?	nt
COC(=O)CCC(C)C1CCC2C3CCC4CC(O)CCC4(C)C3=CC(=O)C12C (stereo not given)	i	?	-53	nt	?	nt
CCOC(=O)C1=CC[C@H]2c3c(c4ccc(OC)cc4n3C)C(=O)C1N2S(=O)(=O)c1ccc(C)cc1	i	4.6µM	i	i	5.8µM	i
O=C(/C=C1\OCc2ccccc21)c1ccccc1	nt	?	i	nt	?	nt
CCN(CC)CCCNC(=O)C(=O)Nc1ccc2nc3n(c(=O)c2c1)CCCCC3	nt	i	nt	nt	i	i
O=c1ccnc(Nc2ccc3c(c2)OCCO3)[nH]1	i	i	i	i	i	i
Cc1ccc(NC(=O)Cn2c(-c3nonc3N)nc3ccccc32)cc1Cl	nt	i	nt	nt	i	i
Cc1cc(/C=C(\C#N)C(=O)Nc2ccccc2)c(C)n1-c1ccc(F)cc1	nt	i	nt	nt	i	i
Cc1ccc(-c2nc3c4ccccc4ccn3c2Cc2ccccc2C(F)(F)F)cc1	nt	16µM	i	nt	?	nt
O=C(c1ccccc1)C1N=NCC1c1ccc(Cl)cc1 (stereo not given)	i	?	i	nt	i	nt
CC(C)C1NCCc2c1sc1ccccc21 (stereo not given)	i	?	-50.2	nt	i	nt
CC(C)c1ccc(CC(=O)N2CCC2(C)C(=O)Nc2cnc3ccccc3c2)cc1 (stereo not given)	nt	?	i	nt	16µM	nt
CCN(CC)c1ccc(/C=N/NC(=O)c2ccoc2C)c(O)c1	i	3.3µM	i	?	13µM	i
CCOC(=O)c1ccc(N2C(=O)CC(Sc3nc(C)cc(C)n3)C2=O)cc1 (stereo not given)	i	?	i	i	i	nt
Cc1ccc(S(=O)(=O)NCc2ccc(N3CCN(C(=O)OC(C)(C)C)CC3)cc2)cc1	i	16.4µM	i	i	13µM	i
COc1ccc(/C=C2\SC(=S)N(CCC(=O)Nc3cccc(O)c3)C2=O)cc1	i	?	i	?	i	nt
COc1ccccc1-c1cncnc1NCc1cccnc1	nt	i	nt	nt	i	25µM
CCOc1ccc([C@@H]2CC=C(C(=O)O)[C@H](c3cccc(Cl)c3)N2S(=O)(=O)c2ccc(C)cc2)cc1	?	?	i	i	?	i
COc1ccc(-c2noc(-c3ccc(NCc4ccccc4OC)c([N+](=O)[O-])c3)n2)cc1	nt	?	nt	nt	i	i
